Source: PubChem (National Center for Advancing Translational Sciences (NCATS))
This excerpt belongs to a sample that is enriched for hits.
Cycloheximide cs = Cycloheximide Counterscreen for Small Molecule Inhibitors of Shiga Toxin; cell reporter, cycloheximide protein synthesis inhibition counterscreen; max response, %; 300,000 compounds, 12% hits; in the data active = max response mostly above about 13%, no sharp cut-off; inactive = mostly below about 14%; note: read at 38.3 µM for the half of the compounds with a filed dose; 0% is about no effect
Vaccinia mCherry = qHTS for Stage-Specific Inhibitors of Vaccinia Orthopoxvirus: mCherry Reporter Primary qHTS; Vaccinia virus mCherry reporter infection, fluorescence; Potency, µM (titrated, usually from 36.5 µM), for the others: at the highest dose activity change, negative = inhibition, usual class: inhibitors; 310,000 compounds, 0.63% hits; calls by dose curve; tested in A549 cells; note: potency is the fitted concentration of half-maximal effect; % is set by controls: 0 for no effect and ±100 for the full control effect; nearly all actives have a fitted effect of over 35% in size
Shiga inhibitor = A qHTS for Small Molecule Inhibitors of Shiga Toxin; 290,000 compounds, 9.2% hits; Vero cells, Shiga toxin protein synthesis inhibition reporter; inhibition, % at 38.7 µM; AID 2315, 2010; in the data active = inhibition mostly above about 28%, no sharp cut-off; inactive = mostly below about 43%; note: 0% is about no effect
MARV entry inh = qHTS for inhibitors of binding or entry into cells for Marburg Virus; Marburg virus pseudotyped entry inhibition, cell reporter; AID 540276, 2011; Potency, µM (series often up to 37.8 µM), without a hit: at the top dose activity change, negative = inhibition, actives largely listed as inhibitors; 300,000 compounds, 1.8% hits; calls by dose curve; tested in HEK293 cells; note: potency is the fitted concentration of half-maximal effect; % is set by controls: 0 for no effect and ±100 for the full control effect
LASV entry inh = qHTS for Inhibitors of binding or entry into cells for Lassa Virus; Lassa virus pseudotype entry inhibition, cell reporter; Potency, µM (titrated, usually from 37.9 µM), for the others: at the top dose activity change, negative = inhibition, actives largely listed as inhibitors; 300,000 compounds, 1.2% hits; calls by dose curve; tested in HEK293 cells; note: potency is the fitted concentration of half-maximal effect; % is set by controls: 0 for no effect and ±100 for the full control effect; nearly all actives have a fitted effect of over 50% in size
VACV Venus inh = qHTS for Stage-Specific Inhibitors of Vaccinia Orthopoxvirus: Venus Reporter Primary qHTS; Vaccinia virus Venus reporter expression, fluorescence; Potency, µM (titrated, usually from 36.5 µM), for inactives: at the top dose activity change, negative = inhibition, usual class: inhibitors; 330,000 compounds, 0.46% hits; AID 720580, 2013; calls by dose curve; tested in A549 cells; note: potency is the fitted concentration of half-maximal effect; % is set by controls: 0 for no effect and ±100 for the full control effect; nearly all actives have a fitted effect of over 30% in size
* hit, by the source's call; i = inactive; ? = inconclusive; . = no result shown; [ ] = dose if it differs, or a comment.

SMILES | Cycloheximide cs | Vaccinia mCherry | Shiga inhibitor | MARV entry inh | LASV entry inh | VACV Venus inh
CC(=O)c1ccc(OCC(=O)NC(=O)NC2CCCC2)cc1 | . | -3% | . | . | . | -3%
O=C(Nc1cc(Cl)ccc1-n1cncn1)c1ccc([N+](=O)[O-])s1 | 19* | -9% | -23 | -14% | ? | -23%
Cc1occc1C(=O)Nc1nnc(C(F)(F)F)s1 | 8 | -12% | 5 | -4% | 43% | -12%
Cc1ccc(C)c(NC(=O)C2CC3CCC2C3)c1 (configuration not stated) | 14* | . | 23 | . | . | .
COc1ccc2nc(N3CCOCC3)cc(C)c2c1 | 33* | ? | 61* | ? | ? | -18%
COc1ccc(Nc2nc(C(=O)NCc3ccco3)cs2)cc1 | 14* | . | 44 | . | . | .
O=C(NCc1cccs1)c1csc2c1CCCCC2 | 21* | -29% | 19 | 3% | 4% | -17%
O=C(CCc1nc2ccccc2c(=O)[nH]1)N1CCN(S(=O)(=O)c2ccccc2Br)CC1 | . | ? | . | -27% | -26%[46.1 µM] | 10µM*
COn1c(-c2ccc(Cl)cc2)nc2ncccc21 | 49* | . | 60* | . | . | .
O=C(Cc1cccs1)Nc1ccc(N2CCOCC2)cc1 | 24* | -23% | 111* | 6% | -20% | -10%
Clc1ccc(OCc2nc(-c3ccccn3)n[nH]2)cc1 | 40* | . | 21* | ? | 0% | .
COCc1ccc(CN2CCCC(C(=O)Nc3ccc(-c4cccc(OC)c4)cc3)C2)o1 (configuration not stated) | 13 | . | 10 | . | . | .
CCOC(=O)C1(Cc2cccc(Cl)c2)CCCN(C(=O)c2ccco2)C1 (configuration not stated) | 16 | . | 64* | . | . | .
CCCCOc1ccc(C2CC(=O)N(C)C2=O)cc1 (configuration not stated) | 20* | . | 32* | -1% | 2% | -18%
COc1ccc(CCN(/C=C2\Sc3ccccc3C2=O)C(C)=O)cc1OC | 42* | i | 91 | ? | 10%[46.1 µM] | 0%
COc1cccc(CNC(=O)CN2C(=O)N(c3ccc(C)cc3C)S(=O)(=O)c3ccccc32)c1OC | . | -18% | . | . | ? | -14%
CCOc1ccc(CC(=O)NNC(=O)NC2CCCCC2)cc1 | -3 | i | -2 | ? | 5%[46.1 µM] | -7%
O=C(CSc1cn(CC(=O)N2CCCC2)c2ccccc12)Nc1ccc(Cl)cc1 | . | -16% | . | . | 6%[46.1 µM] | -21%
CCC/C(O)=C1\C(=O)CC(C)(C)CC1=Nc1ccc(OC)cc1OC | -3 | . | 3 | 2µM* | -24% | ?
C/C(=N\Nc1nc(N)cc(Cl)n1)c1cccc([N+](=O)[O-])c1 | 37* | -16% | 75* | 3% | -15%[14.3 µM] | -6%
COc1ccccc1CNC(=O)c1cnc2sc(N3CCCCCC3)nn2c1=O | . | i | . | . | -4%[46.1 µM] | -21%
C=C(C(C)=O)C(O)/C=C/c1ccco1 (configuration not stated) | . | . | . | 3%[14.2 µM] | . | .
Cc1ccc(S(=O)(=O)C2(C(=O)Nc3ccc(C(C)C)cc3)CC2)cc1 | 50* | -3% | 83* | ? | ? | 0%
Cc1ccccc1C(=O)NC(=S)NCCC1=CCCCC1 | 10 | -2% | 25 | -22%[46.1 µM] | -11% | -4%
O=C(c1ccc(C(F)(F)F)cc1)C1CCCN(C(=O)CCn2cncn2)C1 (configuration not stated) | 18 | . | 6 | . | . | .
SMILES | Cycloheximide cs | Vaccinia mCherry | Shiga inhibitor | MARV entry inh | LASV entry inh | VACV Venus inh
O=c1c2ccccc2nnn1CSc1nnc2ccccn12 | 34* | . | 99* | ? | -12% | .
COc1ccc(N(Cc2cccs2)C(=O)c2ccc(OC)c(Cl)c2)cc1 | . | -15% | . | ? | -23%[46.1 µM] | -13%
CC1=CC2=NC(=O)/C(=C/c3cccs3)C(=N)N2O1 | -1 | -24% | -14 | -7%[46.1 µM] | -1% | -6%
O=C(CC1CCOCC1)Nc1ccc(Cl)c(Cl)c1 | 10 | -10% | 48 | 1%[46.1 µM] | 3%[46.1 µM] | -1%
CCOC(=O)c1cn2nc(Oc3cccc(C(F)(F)F)c3)ccc2n1 | 1 | -6% | 32 | -4%[46.1 µM] | -10% | -6%
CCC(C)C(NC(=O)C1CCC(C)CC1)C(=O)Nc1ccc(OC)cc1 (configuration not stated) | 9 | -14% | -6 | -14%[46.1 µM] | ? | -3%
Cc1ccc(NC(=O)c2ccc3ncsc3c2)cc1S(=O)(=O)N(C)C | 70* | . | 146* | . | . | .
